Only a selection was taken, and hits are over-represented in it overall.
LmPK inh: blocks Leishmania mexicana pyruvate kinase activity | Q27686 | hit rate 0.37% among 290,000 | purified LmPK, Kinase-Glo ATP luminescence, 1 h | Potency, µM (titrated, usually from 57.5 µM), actives largely listed as inhibitors; active = well fitted curve in the direction sought with a large enough effect; inconclusive = small, poorly fitted or top-dose-only effect, or another doubt; inactive = no such curve, though single readings can be large; an effect the other way counts as inactive or inconclusive
Target sequence (Q27686 whole entry, looked up): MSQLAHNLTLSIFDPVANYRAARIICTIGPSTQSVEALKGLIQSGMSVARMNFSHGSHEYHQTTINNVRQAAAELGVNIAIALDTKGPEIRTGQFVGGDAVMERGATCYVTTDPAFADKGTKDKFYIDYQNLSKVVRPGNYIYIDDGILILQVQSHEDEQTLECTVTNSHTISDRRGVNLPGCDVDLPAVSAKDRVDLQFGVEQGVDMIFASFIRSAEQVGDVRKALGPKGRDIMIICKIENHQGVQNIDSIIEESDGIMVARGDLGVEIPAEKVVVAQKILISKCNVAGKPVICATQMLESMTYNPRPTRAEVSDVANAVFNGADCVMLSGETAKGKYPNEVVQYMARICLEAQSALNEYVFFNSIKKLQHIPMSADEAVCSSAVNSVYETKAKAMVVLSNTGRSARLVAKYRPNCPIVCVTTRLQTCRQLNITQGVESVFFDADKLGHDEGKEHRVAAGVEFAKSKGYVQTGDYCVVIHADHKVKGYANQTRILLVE
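Screened at intermediate enzyme activity to detect both inhibitors and activators: LmPK at 0.1 nM, with a 0.5 nM enzyme column as activation reference. PEP 0.5 mM, ADP 0.1 mM; ATP detected by luminescence after 1 h.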
Cycloheximide cs: affects cycloheximide protein synthesis inhibition readout, counter-screen | cell reporter, cycloheximide protein synthesis inhibition counterscreen | max response, % | hit rate 12% among 300,000; in the data active = max response mostly above about 13%, no sharp cut-off; inactive = mostly below about 14%; note: read at 38.3 µM for the half of the compounds with a filed dose
NS1 function inh: influenza NS1 inhibition. Potency, µM (top dose mostly 46.1 µM). hit rate 0.4% among 270,000. AID 2326; note: actives are rising curves; nearly all actives have a fitted effect of over 50% in size
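S. cerevisiae expressing influenza A NS1, grown in glucose, washed, then diluted 1:100 into pH 6.0 -URA galactose medium with 23 nl compound. Growth recovery read as OD600; NS1-free strain serves as control.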
Tb PYK inh: blocks Trypanosoma brucei pyruvate kinase. Q57TT1. TbPYK enzyme, Kinase-Glo Plus ATP luminescence, 45 min. Potency, µM (series often up to 76.8 µM), hits mostly inhibitors. hit rate 0.12% among 410,000; active = well fitted curve in the direction sought with a large enough effect; inconclusive = small, poorly fitted or top-dose-only effect, or another doubt; inactive = no such curve, though single readings can be large; an effect the other way counts as inactive or inconclusive; note: nearly all actives have a fitted effect of over 50% in size
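Readout: single end-point luminescence (Kinase-Glo Plus, 10 min). Reaction conditions were TbPYK/substrate plus 130 uM ADP, 45 min at RT, pH 7.2 TEA buffer. No-enzyme wells served as controls, and data were normalized before concentration-response fitting.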
SARS PLpro yeast: inhibitors of SARS-CoV papain-like protease in yeast; hit rate 0.19% among 330,000; S. cerevisiae expressing SARS-CoV PLpro, growth rescue; Potency, µM (top dose mostly 32.9 µM), usual class: activators; note: nearly all actives have a fitted effect of over 55% in size
Shiga toxin inh: inhibitors of Shiga toxin in Vero cells. Vero cells, Shiga toxin protein synthesis inhibition reporter. inhibition, % at 38.7 µM. hit rate 9.2% among 290,000. AID 2315; in the data active = inhibition mostly above about 28%, no sharp cut-off; inactive = mostly below about 43%
Large screens that a line does not name were inactive. Unless noted, calls come from the whole dose curve.

COc1cc(NC(=O)c2ccc3c(c2)OCCO3)ccc1NC(=O)c1cccs1	Cycloheximide cs 21.8
CCOc1ccccc1N1CCN(C(=O)c2cn(CC3CCCCC3)nn2)CC1	Cycloheximide cs 37.4, Shiga toxin inh 142.1
Cc1ccccc1OCc1nc(-c2ccc(NC(=O)c3ccc4c(c3)OCO4)cc2)no1	none
Cc1ccccc1OCc1nc(-c2ccc(NC(=O)c3ccco3)cc2)no1	Cycloheximide cs 34.9, Shiga toxin inh 52.1
CC(C)(C)c1ccc(-c2n[nH]c(=S)n2C2CCCC2)cc1	LmPK inh 10µM, Tb PYK inh inconclusive
COC(=O)C(O)(c1ccc(NC(=O)c2cccs2)cc1)C(F)(F)F (centres undefined)	Cycloheximide cs 33.3, Shiga toxin inh 71.7
Oc1ccccc1C1C=C(c2ccc3c(c2)OCO3)NC(c2ccc(F)c(Br)c2)N1 (centres undefined)	Cycloheximide cs 36.1, Shiga toxin inh 99.7 (no result: LmPK inh, NS1 function inh, Tb PYK inh, SARS PLpro yeast)
CCOc1cc(/C=C2\SC(N)=NC2=O)ccc1O	none
COC(=O)C(O)(c1ccc(NC(=O)c2ccccc2)cc1)C(F)(F)F (centres undefined)	Cycloheximide cs 51.1, Shiga toxin inh 103.1
Cc1ccn2c(=O)cc(COc3ccc(NC(=O)COc4ccc(C)c(C)c4)cc3)nc2c1	none (no result: LmPK inh, Cycloheximide cs, NS1 function inh, SARS PLpro yeast, Shiga toxin inh)
O=c1[nH]c2ccccc2cc1-c1nnn(-c2ccc(Cl)c(Cl)c2)n1	none (no result: LmPK inh, Cycloheximide cs, NS1 function inh, SARS PLpro yeast, Shiga toxin inh)
O=C(COc1ccc(Cl)cc1Cl)OCC(=O)N1CCCc2ccccc21	none
Cc1ccc(-n2nnc(-c3cc4ccccc4nc3Cl)n2)cc1	none
CCS(=O)(=O)c1nc(S(=O)(=O)c2ccc(Cl)cc2)c(N2CCC(C(N)=O)CC2)s1	none
O=C(CCCOc1ccc(Cl)cc1Cl)N1CCCc2ccccc21	Cycloheximide cs 29.7, Shiga toxin inh 55.8
O=C1Cc2cc(S(=O)(=O)N3CCN(c4cccc(Cl)c4)CC3)ccc2N1	none
CC(Oc1ccc(Cl)cc1Cl)c1nc(-c2ccc(NC(=O)c3ccco3)cc2)no1 (centres undefined)	Cycloheximide cs 71.5, Shiga toxin inh 113.4
COc1ncccc1-c1nnn(-c2ccc(C)cc2)n1	Cycloheximide cs 48.5, Shiga toxin inh 131.4
O=C(/C=C/c1cn(CC(O)CN2CCOCC2)c2ccccc12)c1cccs1 (centres undefined)	none (no result: Tb PYK inh)
CCOc1cc(/C=C2\N=C3CCCCCN3C2=O)ccc1O	Cycloheximide cs 35.9, Shiga toxin inh 97.2
CCOc1cc(/C=C2\CCC/C(=C\c3cc(Cl)c(O)c(OCC)c3)C2=O)cc(Cl)c1O	Cycloheximide cs 22.7
O=C1C=C(c2ccc3c(c2)OCO3)C[C@@H](c2ccc(F)cc2)C1	none (no result: LmPK inh, Cycloheximide cs, NS1 function inh, Shiga toxin inh)
CCCCNC(=O)COC(=O)c1ccc(F)cc1Cl	Cycloheximide cs 12.7, Shiga toxin inh 75.8 (no result: NS1 function inh)
Cc1c(/C(O)=C2/C(=O)C(=O)N(Cc3cccnc3)C2c2cccs2)cnn1-c1ccccc1 (centres undefined)	Cycloheximide cs 51.7, SARS PLpro yeast inconclusive, Shiga toxin inh 168.1
COc1ccc(C(=O)/C=C/c2cn(CC(O)CN3CCOCC3)c3ccccc23)cc1 (centres undefined)	Cycloheximide cs 12.5
CC(C)c1ccc(NC(c2nnc(-c3ccccc3)o2)c2ccc(F)cc2Cl)cc1 (centres undefined)	none (no result: LmPK inh, Cycloheximide cs, NS1 function inh, SARS PLpro yeast, Shiga toxin inh)
CC[C@]1(C(=O)OC)[C@H]2C(=O)N(Cc3ccccc3)C(=O)[C@H]2[C@H]2CN=C(SCC3CC3)N21	none (no result: LmPK inh, Cycloheximide cs, NS1 function inh, Shiga toxin inh)
Cc1ccc(C(=O)/C=C/c2cn(CC(O)CN3CCOCC3)c3ccccc23)cc1 (centres undefined)	Cycloheximide cs 29.7
S=c1[nH]nc(-c2cccs2)n1C1CCCCC1	LmPK inh 3.55µM, Tb PYK inh 7.08µM
Cc1ccccc1NC(=O)CSCn1nnc2c(=O)[nH]c(Cc3ccc(F)cc3)nc21	none (no result: LmPK inh, Cycloheximide cs, NS1 function inh, SARS PLpro yeast, Shiga toxin inh)
Nc1sc(-c2ccccc2)cc1-c1n[nH]c(=S)n1C1CCCCC1	NS1 function inh inconclusive
CS(=O)(=O)Cc1ccc(C(=O)NC2CCCc3ccccc32)cc1 (centres undefined)	none
CC(C1CC2CCC1C2)n1c(-c2cccs2)n[nH]c1=S (centres undefined)	LmPK inh 5.01µM, Tb PYK inh inconclusive
CC(=O)Nc1ccc(OCC(O)CN2C(C)CCCC2C)cc1 (centres undefined)	Cycloheximide cs 19.9
CCOc1ccc(C(=O)NNC(=O)CCNC(=O)c2ccco2)cc1OC	none (no result: LmPK inh, Cycloheximide cs, NS1 function inh, Shiga toxin inh)
O=C(c1cc(-c2ccc(Cl)cc2Cl)on1)N1CCCCCC1	Cycloheximide cs 38.1, Shiga toxin inh 99.4
COc1ncccc1-c1nnn(-c2ccc(F)cc2)n1	Cycloheximide cs 54.4, Shiga toxin inh 71.0
O=C(c1cc(-c2ccc(Cl)cc2Cl)on1)N1CCCC1	Cycloheximide cs 23.4, Shiga toxin inh 89.3
COc1cccc(/C=C2\SC(=S)N(CCCC(=O)N3CCCC3)C2=O)c1	none
C=CCNC(=O)/C(C#N)=C\c1cc(Cl)c(O)c(OCC)c1	none
COc1ccc(C(=O)N2CCC3(CC2)NCCc2[nH]cnc23)cc1OC	none
O=C(c1cc(-c2ccc(Cl)cc2Cl)on1)N1CCN(C(=O)c2ccco2)CC1	none
CCOc1cc(/C=C2\CN(C)C/C(=C\c3ccc(O)c(OCC)c3)C2=O)ccc1O	Cycloheximide cs 27.3
C[C@@H]1CN([C@@H](C)CO)C(=O)c2cc(NC(=O)C3CCCCC3)ccc2O[C@@H](C)CCCCO[C@H]1CN(C)S(=O)(=O)c1ccc(Cl)cc1	none (no result: LmPK inh, Cycloheximide cs, NS1 function inh, SARS PLpro yeast, Shiga toxin inh)
CC1CCCC(C)N1CC(O)COc1ccc(Cl)cc1 (centres undefined)	none
CCCCNC(=O)COC(=O)c1cc(F)c(F)cc1Cl	none
Oc1ccc(Br)cc1C1C=C(c2ccc3c(c2)OCO3)NC(c2ccc(F)c(Br)c2)N1 (centres undefined)	Cycloheximide cs 54.5, Shiga toxin inh 93.2 (no result: LmPK inh, NS1 function inh, Tb PYK inh, SARS PLpro yeast)
Cc1ccnc(NC(=O)CNC(=O)c2ccc(Br)o2)c1	none (no result: LmPK inh, Cycloheximide cs, NS1 function inh, SARS PLpro yeast, Shiga toxin inh)
Cc1c(/C(O)=C2/C(=O)C(=O)N(Cc3cccnc3)C2c2ccccn2)cnn1-c1ccccc1 (centres undefined)	Cycloheximide cs 34.2
COc1cc(NC(=O)c2ccc3c(c2)OCCO3)ccc1NC(=O)c1ccco1	Cycloheximide cs 18.9, Shiga toxin inh 39.2
Cn1c(-c2ccc(C(C)(C)C)cc2)n[nH]c1=S	Cycloheximide cs 36.1, Tb PYK inh inconclusive, Shiga toxin inh 59.2
COc1ncccc1-c1nnn(-c2ccc(Cl)c(Cl)c2)n1	Cycloheximide cs 18.0
COc1cccc(/C=C2\N=C3CCCCCN3C2=O)c1	Cycloheximide cs 51.8, Shiga toxin inh 106.4
C[C@H]1Cc2c(COc3ccccc3)nc3c(c2CO1)CN(C(=O)Cc1cccs1)CC3	none (no result: Cycloheximide cs, NS1 function inh, Tb PYK inh, SARS PLpro yeast, Shiga toxin inh)
CCCCNC(=O)Nc1ccc(C(O)(C(=O)OC)C(F)(F)F)cc1 (centres undefined)	none
Cc1ccccc1OCc1nc(-c2ccc(NC(=O)c3cccs3)cc2)no1	Cycloheximide cs 49.8, Shiga toxin inh 154.2

High-throughput results (PubChem)
